A selection: hits, their analogues and other compounds. The true share with any hit is near 8.7%.
HP1b chromo inh: blocks HP1-beta chromodomain binding to methylated histone tails; P83916; AlphaScreen HP1-beta / biotin-H3K9me3 peptide binding; Potency, µM (doses to about 114 µM), inactives show at the highest dose activity change, negative = inhibition, actives largely listed as inhibitors; 0.56% of 390,000 active; AID 540317; note: nearly all actives have a fitted effect of over 70% in size
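AlphaScreen: HP1-beta (50 nM) preformed 30 min with biotin-H3(1-18)K9me3 peptide (50 nM) in PBS pH 7.4, 0.01% Tween-20. Compound added for 30 min at RT, then streptavidin donor/nickel chelate acceptor beads (10 ug/mL) for 30 min.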
JMJD2A Tudor inh: JMJD2A Tudor domain (human) inhibition | O75164 | AlphaScreen JMJD2A-Tudor / H3K4me3 peptide binding | Potency, µM (highest dose often 114 µM), for the others: top-dose activity change, negative = inhibition, hits mostly inhibitors | 4.4% of 390,000 active; note: % is set by controls: 0 for no effect and ±100 for the full control effect; nearly all actives have a fitted effect of over 50% in size
12-LOX inh: inhibitors of human 12S-lipoxygenase ALOX12 | P18054 | purified 12hLO, xylenol orange hydroperoxide absorbance | Potency, µM (series often up to 108 µM), without a hit: at the highest dose activity change, negative = inhibition, usual class: inhibitors | 1.1% of 580,000 active; note: % is set by controls: 0 for no effect and ±100 for the full control effect
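Purified human 12hLO (150 nM final) in 25 mM Hepes, 0.01% Triton X-100, pH 7.0 was preincubated 15 min at room temperature with compound. Then 40 uM arachidonic acid was added, 30 min. Hydroperoxide was read by Fe-XO absorbance ratio 573/405 nm.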
BAZ2B block: blocks human BAZ2B; 4.4% of 360,000 active; Q9UIF8; Potency, µM (titrated, usually from 114 µM), inactives show top-dose activity change, negative = inhibition, actives largely listed as inhibitors; AlphaScreen BAZ2B-H3K14Ac peptide displacement; AID 504333; note: % is set by controls: 0 for no effect and ±100 for the full control effect; nearly all actives have a fitted effect of over 60% in size
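Complex of BAZ2B and biotin-H3K14Ac (50 nM apiece) forms over 30 min at RT, then faces library compounds up to 110 uM for another 30 min; AlphaScreen beads added, 20 min dark incubation, luminescence read.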
G9a inh: inhibitors of human histone lysine methyltransferase G9a; G9a H3K9 monomethylation, AlphaScreen, 2 h; Potency, µM (series often up to 102 µM), for the others: at the highest dose activity, negative = inhibition, most hits filed as inhibitors; Q96KQ7; 8.8% of 350,000 active; note: % is set by controls: 0 for no effect and ±100 for the full control effect; nearly all actives have a fitted effect of over 75% in size
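Quantitative HTS format: methyltransferase activity on a biotin-tagged H3K9 peptide is measured by AlphaScreen, using a rabbit anti-monomethyl-H3K9 antibody with streptavidin donor and anti-IgG acceptor beads. Final levels are 20 nM enzyme, 500 nM peptide, 20 uM SAM; 2 h RT.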
Sfp PPTase inh: blocks B. subtilis Sfp PPTase activity. 3.5% of 310,000 active. Q9F4F7. Biochemical Sfp PPTase activity, qHTS. Potency, µM, without a hit: largest response in the series, negative = inhibition, usual class: inhibitors. AID 1490;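 note: the enzyme is Sfp with the accession as filed and its product quenches rhodamine fluorescence; 0% = enzyme reaction without inhibitor and -100% = no enzyme wells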
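Step 1, compound plus 15 nM Sfp-PPTase, 15 min, room temperature. Step 2, add rhodamine-CoA (5 uM) and BHQ-2-YbbR (12.5 uM). Step 3, read 525/598 nm fluorescence at 0 and 30 min.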
Active calls of the source: *; ? = inconclusive; / = not tested or not shown; ! = not confirmed by another sample; [ ] = another dose, or the depositor's remark. Calls come from the whole dose curve; as a rule, active = well fitted curve in the direction sought with a large enough effect; inconclusive = small, poorly fitted or top-dose-only effect, or another doubt; inactive = no such curve, though single readings can be large; an effect the other way counts as inactive or inconclusive. Potency is the fitted concentration of half-maximal effect.

SMILES	HP1b chromo inh	JMJD2A Tudor inh	12-LOX inh	BAZ2B block	G9a inh	Sfp PPTase inh
Cc1cccc(/N=C/c2c(O)c3ccccc3oc2=O)n1	2.5%	-11.4%	166.8%	-35.3%	-36.6%[12.7 µM]	-2.2%
C=CCNC(=O)c1cc(Cl)cc(Cl)c1	-6.5%	44.7µM*	-4.1%	-3.8%	-2.7%	10.8%
CC(NC(=O)c1ccco1)C(=O)N1CCC(c2c[nH]c3ccccc23)CC1 (stereo unspecified)	/	/	7.5%	/	/	/
CCOC(=O)c1cnc2ccc(OC)cc2c1Nc1ccc(OC)cc1	/	/	-0.4%	/	/	/
Cn1c(=O)c2c(nc(CN3CCN(C(=O)c4ccco4)CC3)n2Cc2ccccc2)n(C)c1=O	8.5%	-13.1%	?	11.5%	?	-19.0%
Cc1sc2nc(Cc3ccccc3)[nH]c(=O)c2c1-c1ccccc1	30.8%	-11.5%	-18.8%	-0.8%	9.3%[59 µM]	7.3%
COc1ccc2[nH]c(=O)c(CN(Cc3ccccc3)Cc3nnnn3CC3CCCO3)cc2c1 (stereo unspecified)	18.8%	-20.2%	6.8%	-13.8%	2.4%[59 µM]	-2.0%
O=C(c1cc(Cl)ccc1F)N1CCCC(Nc2ccc3c(c2)OCCO3)C1 (stereo unspecified)	-12.8%	?	0.0%	?	79.4µM*	-1.1%
N#Cc1c(NC(=O)c2cc3nc(-c4ccc(Br)cc4)cc(C(F)(F)F)n3n2)sc2c1CCCC2	-10.2%	-11.0%	-3.1%	3.6%	10µM*	/
COc1cc(-c2cc(C(=O)O)c3ccccc3n2)cc(OC)c1OC	/	/	-30.0%	/	/	/
COc1ccc(CCC(=O)OCC(=O)c2c(N)n(CC(C)C)c(=O)n(C)c2=O)cc1	10.4%	-13.7%	4.7%	?	79.4µM*	4.5%
O=[N+]([O-])c1ccc(OCCCCN2CCCCC2)cc1	30.7%	3.6%	-23.0%	-0.4%	?	17.9%
CC1(C)Cc2ccccc2/C(=C/C(=O)N2CCCCCC2)N1	0.0%	?	?	56.2µM*	35.5µM*	-28.1%
Cc1cc(C)nc(SCC(=O)NC2=NN=C(c3ccc(Br)cc3)CS2)n1	-16.1%	-23.4%	?	-0.3%	?	39.8µM*
CCNC(=S)N1CCN(Cc2ccccc2)CC1	?	8.91µM*	-3.9%	50.1µM*	15.8µM*	-23.1%
CCOC(=O)c1ccc2c(c1)C1C=CCC1C(C(=O)OCC)N2 (stereo unspecified)	-7.1%	?	?	44.7µM*	11.2µM*	44.7µM*
Cc1cccc(-c2c3c(=O)n(C)c(=O)n(C)c3cn2CC2CCCO2)c1 (stereo unspecified)	33.9%	-10.4%	13.6%	-13.4%	39.8µM*	-7.4%
COc1ccccc1C(=O)N/N=C/c1ccc2c(c1)OCO2	22.2%	-3.4%	-27.6%	5.3%	8.5%	-2.9%
CCOC(=O)c1c(C)c(-c2ccccc2)n(CC(=O)N2CCN(C)CC2)c1C	10.4%	-28.9%	11.5%	-7.0%	70.8µM*	-3.0%
O=[N+]([O-])c1cc(C(F)(F)F)ccc1NCCCCNS(=O)(=O)c1ccc(Cl)cc1	?	?	?	?	?	-0.9%
CC(=O)Nc1ccc(NC(=O)/C(=C/c2ccco2)NC(=O)c2ccccc2)cc1	-10.8%	-25.8%	-6.3%	-36.7%	/	17.8µM*
Cc1ccc2nc(CO[C@H]3CN(Cc4ccc(Cl)cc4)C[C@H]3F)[nH]c2c1	/	/	-4.1%[176 µM]	/	/	/
Cc1nc(NC(=O)c2ccc3c(c2)OCCO3)ccc1Cl	/	/	-55.9%	/	/	/
COc1ccccc1/C=C1\SC(=O)N(CCC(=O)NCCCn2ccnc2)C1=O	25.6%	-3.6%	0.0%	?	/	3.3%
CCOCc1nnc(NC(=O)c2c(-c3ccccc3)noc2C)s1	-23.0%	-28.4%	?	-2.4%	31.6µM*	?
SMILES	HP1b chromo inh	JMJD2A Tudor inh	12-LOX inh	BAZ2B block	G9a inh	Sfp PPTase inh
CCOc1ccc(C(=O)N/N=C/c2ccc(-c3ccc(S(=O)(=O)Nc4ncccn4)cc3)o2)cc1	-6.3%	89.1µM*	6.0%	79.4µM*	-7.3%[12.7 µM]	-5.3%
CN(C)c1ccc(NC(N)=S)cc1	-1.5%	-31.9%	?	?	10µM*	-19.6%
CCCC(=O)NC(c1ccc(OC)c(OC)c1)c1cc(Cl)c2cccnc2c1O (stereo unspecified)	36.5%	-20.8%	?	-10.8%	/	?
CCOc1ccccc1C(=O)Nc1cc(-c2nc3cccnc3s2)ccc1C	4.3%	?	-4.5%	31.6µM*	10µM*	/
O=C(NCc1coc(-c2cccs2)n1)c1ccc(S(=O)(=O)C(F)F)cc1	/	/	-19.3%	/	/	/
Cc1ccc2c(c1)c1c3n2CCN(CC(N)=O)C3CCC1 (stereo unspecified)	21.2%	-6.2%	?	23.8%	/	18.9%
CCN(CC)c1ccc(C(=O)NN2CC(O)=C(c3nc(-c4ccc(Cl)cc4)cs3)C2=N)cc1	/	/	-16.6%	/	/	/
CCCC(=O)NC(c1ccc(N(C)C)cc1)c1ccc2cccnc2c1O (stereo unspecified)	-17.3%	22.4µM*	-14.5%	7.1%[0.457 µM]	3.8%[59 µM]	18.0%
Cc1nnsc1C(=O)Oc1ccc(Cl)cc1	2.8%	-2.6%	-15.2%	7.3%	12.6µM*	/
CC1(c2ccccc2)NC(=O)N(CC(=O)NNC(=O)c2ccccc2)C1=O (stereo unspecified)	22.3%	-3.5%	/	-16.2%	-0.1%	9.1%
COc1ccc(-c2nc(CS(=O)CC(=O)NCCCOC(C)C)c(C)o2)cc1OC (stereo unspecified)	/	/	-5.6%	/	/	/
O=C(Nc1nnc2n1CCS2)c1ccc(F)cc1F	12.7%[57 µM]	50.1µM*	-5.1%	50.1µM*	2.24µM*	/
CCN(c1ccc2sc(C(=O)NCCC(C)C)cc2c1)S(C)(=O)=O	/	/	6.2%	/	/	/
CN1CC2(CCCN(C(=O)c3cn(C)c4ccccc34)CC2)OC1=O (stereo unspecified)	/	/	16.2%	/	/	/
O=[N+]([O-])c1ccc(NC(=S)N2CCN(S(=O)(=O)c3ccccc3)CC2)cc1	-2.3%	?	137.6%	-30.4%	50.1µM*	10.2%
O=C1CCC[C@@H]2Cc3[nH]c4c(Cl)ccc(Cl)c4c3[C@@H]3CCN1[C@H]23	-9.9%	-29.9%	1.8%	-11.0%	50.1µM*	-0.1%
CCc1nnc(SCC(=O)Nc2ccc(C(C)=O)cc2)nc1CC	-0.6%	-15.6%	0.0%	56.2µM*	-6.0%[12.7 µM]	-2.0%
Cc1sc(N/N=C/c2cc([N+](=O)[O-])ccc2O)nc1-c1ccccc1	15.9%	22.4µM*	5.7%	-7.9%	4.8%	-4.4%
CCCNC(=S)Nc1ccc(C)cc1	/	/	-0.4%	/	/	/

High-throughput results as filed in PubChem BioAssay.
